Inhibition data for 14 molecules are collected here from ChEMBL document CHEMBL1961873, “Compounds: GSK PKIS; Assays: Nanosyn kinase panel” (2012).

For experiment [1], the target named is Mitogen-activated protein kinase 3 (Homo sapiens) (UniProt P27361). The following applies: at 1 µM.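 Further: values are mean percent inhibition of MAPK3.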
Experiment [2] concerns the target SRSF protein kinase 3 (Homo sapiens) (UniProt Q9UPE1). The following applies: at 0.1 µM.
Experiment [3] has the same target. The following applies: at 1 µM.
Experiment [4] deals with Mitogen-activated protein kinase 14 (Homo sapiens) (UniProt Q16539). The following applies: at 0.1 µM.
For experiment [5] the target is unchanged. The following applies: at 1 µM.
Experiment [6] addresses Mitogen-activated protein kinase 11 (Homo sapiens) (UniProt Q15759). The following applies: at 0.1 µM.
The target is the same in experiment [7]. The following applies: at 1 µM.
In experiment [8] the target is T1, Mitogen-activated protein kinase 13 (Homo sapiens) (UniProt O15264).
T1 sequence (whole entry): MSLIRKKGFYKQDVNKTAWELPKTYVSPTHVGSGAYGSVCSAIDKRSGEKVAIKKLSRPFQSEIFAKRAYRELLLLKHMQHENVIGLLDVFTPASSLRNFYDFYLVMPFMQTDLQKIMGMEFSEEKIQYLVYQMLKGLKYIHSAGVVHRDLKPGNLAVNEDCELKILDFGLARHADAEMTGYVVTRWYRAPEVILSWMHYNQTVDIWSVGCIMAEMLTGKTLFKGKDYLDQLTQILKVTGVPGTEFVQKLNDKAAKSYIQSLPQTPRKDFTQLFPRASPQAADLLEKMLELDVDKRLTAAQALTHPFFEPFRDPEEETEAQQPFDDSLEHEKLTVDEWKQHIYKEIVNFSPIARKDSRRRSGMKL
The following applies: at 0.1 µM.

The target in experiment [9] is T1, Mitogen-activated protein kinase 13 (Homo sapiens). The following applies: at 1 µM.
The target in experiment [10] is T2, Mitogen-activated protein kinase 12 (Homo sapiens) (UniProt P53778).
T2 sequence (whole entry): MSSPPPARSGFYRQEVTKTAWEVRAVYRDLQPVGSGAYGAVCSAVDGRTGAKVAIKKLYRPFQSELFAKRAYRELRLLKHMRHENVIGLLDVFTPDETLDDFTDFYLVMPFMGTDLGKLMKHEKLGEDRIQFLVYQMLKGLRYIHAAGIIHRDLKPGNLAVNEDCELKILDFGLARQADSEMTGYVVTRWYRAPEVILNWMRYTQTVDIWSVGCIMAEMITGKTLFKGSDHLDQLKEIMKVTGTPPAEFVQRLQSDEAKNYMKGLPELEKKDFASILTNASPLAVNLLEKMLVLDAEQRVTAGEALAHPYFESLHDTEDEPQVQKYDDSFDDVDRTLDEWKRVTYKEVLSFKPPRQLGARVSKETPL
The following applies: at 0.1 µM.

Chain of Mitogen-activated protein kinase 11 (Homo sapiens) (Q15759 whole entry): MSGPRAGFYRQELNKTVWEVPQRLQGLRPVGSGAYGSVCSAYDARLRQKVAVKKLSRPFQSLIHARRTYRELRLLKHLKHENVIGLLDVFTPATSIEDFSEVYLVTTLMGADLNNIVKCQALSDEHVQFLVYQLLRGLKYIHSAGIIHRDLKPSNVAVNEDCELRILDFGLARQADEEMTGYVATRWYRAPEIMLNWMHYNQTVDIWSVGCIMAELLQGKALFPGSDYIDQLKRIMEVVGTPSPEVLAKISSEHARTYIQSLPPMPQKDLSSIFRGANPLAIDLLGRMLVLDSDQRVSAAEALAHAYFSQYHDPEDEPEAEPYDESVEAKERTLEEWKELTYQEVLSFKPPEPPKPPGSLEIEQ
Chain of Mitogen-activated protein kinase 14 (Homo sapiens) (Q16539 whole entry): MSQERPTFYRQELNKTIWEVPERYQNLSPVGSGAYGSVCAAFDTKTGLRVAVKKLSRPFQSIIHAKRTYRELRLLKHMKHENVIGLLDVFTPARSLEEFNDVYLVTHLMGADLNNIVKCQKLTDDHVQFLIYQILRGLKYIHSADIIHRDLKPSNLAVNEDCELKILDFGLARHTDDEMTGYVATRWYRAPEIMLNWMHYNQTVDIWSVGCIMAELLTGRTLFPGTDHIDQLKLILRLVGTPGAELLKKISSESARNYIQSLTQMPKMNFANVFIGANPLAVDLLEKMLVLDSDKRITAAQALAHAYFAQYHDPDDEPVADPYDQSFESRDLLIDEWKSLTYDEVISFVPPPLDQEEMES
Chain of Mitogen-activated protein kinase 3 (Homo sapiens) (P27361 whole entry): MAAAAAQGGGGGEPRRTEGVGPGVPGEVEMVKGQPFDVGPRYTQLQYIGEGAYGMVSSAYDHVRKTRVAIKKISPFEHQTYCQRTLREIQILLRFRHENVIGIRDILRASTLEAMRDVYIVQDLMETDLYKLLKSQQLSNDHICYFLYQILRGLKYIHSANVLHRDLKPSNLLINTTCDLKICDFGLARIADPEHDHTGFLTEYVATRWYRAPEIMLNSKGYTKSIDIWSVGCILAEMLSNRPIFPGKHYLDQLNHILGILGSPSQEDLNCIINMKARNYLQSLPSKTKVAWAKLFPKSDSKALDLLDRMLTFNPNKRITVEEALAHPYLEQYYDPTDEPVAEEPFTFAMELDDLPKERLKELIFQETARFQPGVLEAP
Chain of SRSF protein kinase 3 (Homo sapiens) (Q9UPE1 whole entry): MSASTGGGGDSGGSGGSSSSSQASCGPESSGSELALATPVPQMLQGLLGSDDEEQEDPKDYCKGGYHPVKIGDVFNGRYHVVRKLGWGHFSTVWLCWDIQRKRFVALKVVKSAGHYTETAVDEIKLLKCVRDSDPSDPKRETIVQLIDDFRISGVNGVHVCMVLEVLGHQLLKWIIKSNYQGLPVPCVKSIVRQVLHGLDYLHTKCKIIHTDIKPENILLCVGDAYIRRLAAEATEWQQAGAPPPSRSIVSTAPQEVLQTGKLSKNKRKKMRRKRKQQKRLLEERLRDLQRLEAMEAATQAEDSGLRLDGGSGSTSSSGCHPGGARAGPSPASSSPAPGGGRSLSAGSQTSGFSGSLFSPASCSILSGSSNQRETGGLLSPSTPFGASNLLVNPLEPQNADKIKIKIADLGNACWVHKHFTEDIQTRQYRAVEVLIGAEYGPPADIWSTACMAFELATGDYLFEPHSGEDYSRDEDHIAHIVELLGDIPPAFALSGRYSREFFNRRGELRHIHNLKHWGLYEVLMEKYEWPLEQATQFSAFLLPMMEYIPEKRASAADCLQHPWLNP

Take `NC(=O)c1sc(-n2cnc3cc(C(F)(F)F)ccc32)cc1OCc1ccccc1Br`: the inhibition (usually the drop in the measured response relative to a control, in per cent) is 0.48% in experiment [1]; -3.47% in experiment [2]; 0.48% in experiment [3]; 1.34% in [4]; 4.04% in [5]; 4.23% in [6]. The inhibition in [7] was 4.66%; in experiment [8], 0.44%; in [9], -0.68%; in experiment [10] it was 1.27%.

With `Fc1ccc(-c2ncn(C3CCNCC3)c2-c2ccnc(Oc3ccccc3)n2)cc1`, the inhibition is 3.04% in [1], -3.7% in experiment [2] and -2.18% in experiment [3].

On to `CCn1c(-c2nonc2N)nc2c(C#CC(C)(C)O)ncc(OCC3CCNCC3)c21`, for which the inhibition in experiment [1] is 6.52%; in [2], -0.11%; in [3], 3.41%; in experiment [4], -0.04%; in experiment [5] it was 5.69%; in experiment [6], 3.7%. Also, the inhibition in experiment [7] amounted to 4.04%; in experiment [8] it was 1.99%; in experiment [9] it was 2.26%; in experiment [10], 1.19%.

As for `COc1cc2c(cc1Nc1nc(Nc3ccsc3C(N)=O)c3cc[nH]c3n1)N(C(=O)CN(C)C)CCC2`, the inhibition was 1.75% in experiment [1]; -1.49% in [2]; -0.38% in [3]; 2.67% in experiment [6]; 6.9% in experiment [7]; 1.18% in experiment [8]. Also, the inhibition in experiment [9] is 0.18%; in experiment [10], 2.28%.

Turning to `COc1cccc(-n2ncc3c(N/N=C/c4ccncc4)ncnc32)c1`, the inhibition is 7.65% in [1]; -0.94% in [2]; 1.8% in [3]; 9.43% in [4]; 16.4% in experiment [5]; 4.02% in experiment [6]. The inhibition in experiment [7] was 10.8%; in experiment [8] it was 7.88%; in experiment [9] it was 43.3%; in [10], 5.45%.

For the molecule `Nc1nonc1-c1nc2cnccc2n1C1CCCCC1`, the inhibition in experiment [1] was 2.55%; in experiment [2] it was -1.48%; in experiment [3] it was -1.01%; in [4] it was -0.43%; in experiment [5] it was -3.77%; in [6], -1.77%. The inhibition in experiment [7] is 0.28%; in experiment [8], -3.11%; in experiment [9], 1.87%; in experiment [10] it was -0.65%.

`CCn1c(-c2nonc2N)nc2c(C#CC(C)(C)O)ncc(OC[C@@H]3CCCN3)c21`: the inhibition in [1] is 2.32%; in [2], -2.22%; in experiment [3] it was -4.41%; in experiment [4], 0.34%; in [5], 0.75%; in experiment [6] it was 1.96%. Further, the inhibition in [7] is 1.41%; in experiment [8] it was 0.68%; in experiment [9] it was -1.56%; in experiment [10], 0.36%.

In the case of `COc1cc(C=NNc2ncnc3c2cnn3Cc2ccccc2)ccc1O`, the inhibition is -1.19% in experiment [1]; -1.86% in experiment [2]; -0.84% in experiment [3]; -2.19% in experiment [4]; -2.5% in experiment [5]; -3.2% in experiment [6]. Also, the inhibition is -2.27% in experiment [7], -0.79% in experiment [8], -6.14% in experiment [9] and -2.53% in experiment [10].

In the case of `CCn1c(-c2nonc2N)nc2c(C#CCN)ncc(OCCCN)c21`, the inhibition in [1] is -0.18%; in experiment [2] it was -0.3%; in experiment [3], 3.44%; in [4] it was 2.31%; in experiment [5] it was -5.03%; in [6] it was -2.25%. Besides, the inhibition in [7] is 0.63%; in experiment [8] it was 2.51%; in experiment [9], -4.32%; in experiment [10], -2.6%.

For the molecule `CCn1c(-c2nonc2N)nc2c(C#CC(C)(C)O)nc(O[C@@H](CN)c3ccccc3)cc21`, the inhibition was 0.99% in [1]; -2% in [2]; -2.07% in [3]; 1.44% in experiment [4]; 1.33% in [5]; -1.84% in experiment [6]. The inhibition in experiment [7] stood at 2.96%; in experiment [8], 1.2%; in [9], 0.11%; in experiment [10], 1.29%.

Regarding `NS(=O)(=O)c1ccc(-c2ccc3c(NC(=O)C4CC4)n[nH]c3c2)cc1`, the inhibition in experiment [1] was 1.36%; in experiment [2] it was 0.31%; in experiment [3], -1.45%; in experiment [4], 7.62%; in experiment [5], 5.94%; in experiment [6], 2.34%. Further, the inhibition in experiment [7] was -1.13%; in [8], 3.91%; in [9], 5.02%; in [10], 0.67%.

Turning to `NS(=O)(=O)c1ccc(N/C=C2\C(=O)Nc3ccc4ncsc4c32)cc1`, the inhibition in [1] was 15.3%; in experiment [2], -1.67%; in experiment [3], 0.72%; in experiment [4], 18.6%; in [5], 23.4%; in experiment [6], 4.61%. For the same molecule, the inhibition came out at 15% in experiment [7], 4.52% in experiment [8], 4.84% in experiment [9] and 2.86% in experiment [10].

Take `COc1cccc(COc2cc(-n3cnc4ccccc43)sc2C(N)=O)c1`: the inhibition in experiment [1] is 3%; in experiment [2] it was -1.99%; in [3], -1.01%; in experiment [4], 1.67%; in experiment [5], 8.88%; in experiment [6] it was 1.92%. For the same molecule, the inhibition is 4.36% in [7], -0.06% in experiment [8], -2.46% in experiment [9] and -0.12% in experiment [10].

As for `Cc1cc(-c2ccco2)cc(C)c1/C=C/c1cncc(-c2nn[nH]n2)c1`, the inhibition is 1.84% in [1]; -1.41% in experiment [2]; -1.53% in [3]; 1.46% in experiment [4]; 1.43% in experiment [5]; 3.14% in experiment [6]. Further, the inhibition in experiment [7] was 3.31%; in experiment [8], 0.77%; in experiment [9], -1.04%; in experiment [10], 0.9%.
